In assay [1] the test system is XIP peptide (Xip251-270) binding. The assay is described as follows: small-molecule binders of XIP peptide, primary screen, biochemical, small-molecule microarray, fluorescence 635/667 nm, 0.1 µg/mL protein (AID 1182). Particulars: fluorescent protein binding, 635 nm, higher = more signal, called active from +8 up or from −8 down.
Assay [2] deals with XIP peptide (Xip251-270). The assay is described as follows: small-molecule binders of XIP peptide, primary screen, biochemical, small-molecule microarray, fluorescence 635/667 nm, 0.5 µg/mL protein (AID 1183). Conditions: small-molecule microarray binding, fluorescence 635 nm; higher = more signal.
Assay [3] can be described thus: Plasmodium falciparum growth inhibition, primary screen, strain 3D7, DAPI fluorescence, 100 nL (AID 1184).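 Also: parasites grown inside human red blood cells in medium with human serum.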 Particulars: P. falciparum 3D7 growth, 3 d, higher = more signal.
In assay [4] the target is Homeobox protein Hox-A13 (Mus musculus) (UniProt Q62424). The assay is described as follows: inhibitors of HoxA13-DNA binding, primary screen, biochemical, fluorescence polarization, labeled oligonucleotide (AID 1185). Conditions: 15 min, higher = more signal, called active from +8 up or from −8 down.
The nature of assay [5]: inhibitors of hydroxyurea-induced Chk1 phosphorylation, primary screen, imaging, HeLa, phospho-Chk1 antibody, percent positive cells (AID 1186). Conditions: hydroxyurea-induced phospho-Chk1 immunofluorescence imaging, higher = more signal.
Assay [6] is described as follows: inhibitors of hydroxyurea-induced Chk1 phosphorylation, primary screen, imaging, HeLa, phospho-Chk1 nuclear intensity (AID 1187). Particulars: hydroxyurea-induced phospho-Chk1 immunofluorescence imaging, higher = more signal.

The source made the active and inactive calls. Unless noted, no rule for the calls is given here.

Sequence of Homeobox protein Hox-A13 (Mus musculus) (Q62424 whole entry, looked up): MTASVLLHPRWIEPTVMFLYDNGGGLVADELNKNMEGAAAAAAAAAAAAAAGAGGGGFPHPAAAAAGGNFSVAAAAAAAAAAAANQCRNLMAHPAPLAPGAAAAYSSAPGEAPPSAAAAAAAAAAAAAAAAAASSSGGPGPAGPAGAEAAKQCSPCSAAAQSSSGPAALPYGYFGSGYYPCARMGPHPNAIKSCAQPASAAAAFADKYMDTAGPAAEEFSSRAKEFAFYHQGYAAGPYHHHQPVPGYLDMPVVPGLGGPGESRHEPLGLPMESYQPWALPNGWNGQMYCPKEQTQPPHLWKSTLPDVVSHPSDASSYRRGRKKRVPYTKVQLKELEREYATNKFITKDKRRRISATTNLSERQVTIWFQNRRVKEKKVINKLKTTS

In the case of `C=CCN1C(=O)[C@]2(O[C@H](CCn3cc(CCO)nn3)[C@@H]([Si](C)(C)c3ccc(OC)cc3)[C@@H]2C)c2cc(N3CCOC3=O)ccc21`, the composite z-score in assay [1] was 0.0616 (inactive); in assay [2] it was 0.57. Further, the z-score in assay [3] was -2.7; in assay [4], -5.66 (inactive); in assay [5], -0.203 (inactive); in assay [6], -0.5 (inactive).

On to `C=CCNC(=O)[C@H]1[C@@H]2C(=O)O[C@@H](c3ccccc3)[C@@H](c3ccccc3)N2[C@@H](c2ccc(O)cc2)[C@]12C(=O)N(C(=O)OCCOC)c1ccc(C#CC3=CCCCC3)cc12`, for which the results for the composite z-score in assay [1] and in assay [2] were 0.514 (inactive) and 0.834, respectively. For the same compound, the z-score in assay [3] is -0.919; in assay [4], -0.216 (inactive); in assay [5], -0.411 (inactive); in assay [6], -0.376 (inactive).

On to `COC(=O)[C@]1(CO)N=C(c2ccc(OCCCO)cc2)O[C@@H]1c1ccccc1N=[N+]=[N-]`, for which the composite z-score in assay [1] is 0.816 (inactive); in assay [2], 0.812. In addition, the z-score is -0.313 in assay [3], -6.14 (inactive) in assay [4], 0.0389 (inactive) in assay [5] and 0.0674 (inactive) in assay [6].

Consider `COc1ccc([Si](C)(C)[C@H]2[C@H](CCO)O[C@@]3(C(=O)N(Cc4cccc(NC(=O)[C@H](C)O)c4)c4ccccc43)[C@@H]2C)cc1`, for which the values for the composite z-score in assay [1] and in assay [2] were -0.201 (inactive) and 0.618, respectively. Further, the z-score was -2.74 in assay [3], -6.16 (inactive) in assay [4], -1.95 (inactive) in assay [5] and -0.667 (inactive) in assay [6].

As for `CCCC[C@@H](O)C1=C(C)C[C@H]2C(=O)N(Cc3ccccc3)C(=O)[C@H]2[C@H]1CO`, the composite z-score in assay [1] was -0.38 (inactive); in assay [2] it was 0.576. The z-score in assay [3] was -0.224; in assay [4] it was -3.33 (inactive); in assay [5] it was 0.391 (inactive); in assay [6] it was 0.984 (inactive).

With `C#C[C@@H]1Oc2ccccc2S(=O)(=O)N2CCC[C@H]12`, the composite z-score is -0.037 (inactive) in assay [1] and -0.149 in assay [2]. The z-score in assay [3] is -0.0728; in assay [4], -0.61 (inactive); in assay [5], 0.723 (inactive); in assay [6], 0.595 (inactive).

Take `CO[C@H]1O[C@H](CO)[C@@H](OC(=O)Nc2ccc(C#N)cc2)[C@H](OC(=O)c2cc3ccccc3[nH]2)[C@H]1OC(=O)c1cc2ccccc2[nH]1`: the results for the composite z-score in assay [1] and in assay [2] were 2.37 (inactive) and 0.875, respectively. Moreover, the z-score was -1.96 in assay [3], -2.26 (inactive) in assay [4], -0.487 (inactive) in assay [5] and -0.52 (inactive) in assay [6].

With `O=C1O[C@@H](c2ccccc2)[C@@H](c2ccccc2)N2[C@@H](c3ccccc3OCCO)[C@]3(C(=O)Nc4ccc(C#CCCO)cc43)[C@@H](C(=O)O)[C@H]12`, the composite z-score in assay [1] is 0.106 (inactive); in assay [2], 0.842. The z-score in assay [3] is -1.69; in assay [4] it was -5.33 (inactive); in assay [5] it was 0.722 (inactive); in assay [6], 0.803 (inactive).

Consider `C=CC[C@]1(C(=O)NCc2ccccc2)N=C(c2ccc(OCCCO)cc2)O[C@H]1c1ccccc1`, for which the composite z-score was 1.55 (inactive) in assay [1] and 0.776 in assay [2]. Also, the z-score in assay [3] was -2.05; in assay [4] it was -6.34 (inactive); in assay [5] it was 0.0635 (inactive); in assay [6], 0.896 (inactive).

As for `CN(C)C(=O)[C@@]1(Cc2ccccc2)N=C(c2ccc(OCCCO)cc2)O[C@H]1c1ccccc1CN=[N+]=[N-]`, the composite z-score in assay [1] is 2.74 (inactive); in assay [2], 0.746. The z-score in assay [3] was -2.11; in assay [4], -1.69 (inactive); in assay [5], 0.264 (inactive); in assay [6] it was 0.492 (inactive).
